Source: PubChem BioAssay
RORgamma inh = blocks mouse ROR gamma transcriptional activity. Drosophila S2 Gal4-RORgamma UAS-luciferase reporter, 20 h. Potency, µM (highest dose often 53.6 µM), actives largely listed as inhibitors. hit rate 5.4% among 310,000; also: nearly all actives have a fitted effect of over 60% in size
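In this cell-based reporter format, copper sulfate (700 uM final) drives Gal4–ROR gamma fusion expression from a metallothionein promoter in Drosophila Schneider cells; compounds preincubated 1 hr, reporter read after 20 hr at ambient temperature.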
GLP-1R inv ag = inverse agonists of human GLP-1 receptor. Potency, µM (highest dose often 38.3 µM), actives largely listed as inhibitors. hit rate 1.6% among 410,000. P43220. AID 624417. HEK293 GLP-1R CRE-luciferase, luminescence, 24 h; GLP-1R form is constitutively active; also: nearly all actives have a fitted effect of over 55% in size
Target sequence (P43220 whole entry, looked up): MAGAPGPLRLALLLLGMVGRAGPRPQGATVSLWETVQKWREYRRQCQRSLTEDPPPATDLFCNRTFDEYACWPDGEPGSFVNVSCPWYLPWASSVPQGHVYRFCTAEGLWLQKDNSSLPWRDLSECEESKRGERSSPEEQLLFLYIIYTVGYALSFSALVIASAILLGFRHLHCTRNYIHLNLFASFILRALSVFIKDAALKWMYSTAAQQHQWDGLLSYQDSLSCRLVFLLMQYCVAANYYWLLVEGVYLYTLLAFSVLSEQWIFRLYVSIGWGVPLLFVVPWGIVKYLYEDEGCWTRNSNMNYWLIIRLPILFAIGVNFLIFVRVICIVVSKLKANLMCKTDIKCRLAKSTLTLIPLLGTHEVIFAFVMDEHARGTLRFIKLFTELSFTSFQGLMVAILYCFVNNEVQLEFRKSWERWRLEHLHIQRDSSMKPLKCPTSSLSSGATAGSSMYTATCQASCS
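HEK293 cells stably co-expressing a cAMP-responsive luciferase reporter and constitutively active GLP-1R were seeded, incubated 12 h, then exposed to compounds for 24 h at 37 C. Luminescence was read 12 min after detection reagent; inverse agonists lower signal.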
GLP1R ag = activates the human GLP-1 receptor. P43220. HEK293 GLP-1R CRE-luciferase, luminescence, 4-6 h; cells express a hypersensitive GLP-1R form. Potency, µM (doses to about 45.6 µM), most hits filed as activators. hit rate 0.007% among 380,000
HEK293 tox = cytotoxic in the GLP-1 receptor inverse agonist counter-screen. HEK293 cAMP-luciferase reporter cells, luminescence, 24 h. Potency, µM (titrated, usually from 38.3 µM), actives largely listed as inhibitors. hit rate 0.13% among 410,000;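 also: loss of luciferase light is scored as toxicity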
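Seeding density was 200 cells/uL; after overnight-length (12 h) culture, 23 nL compounds went on for 24 h at 37 °C. Readout used a luciferase detection reagent, luminescence taken after 12 min at room temperature.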
VP16 counter = counter-screen for ROR gamma inhibitors: Gal4-VP16 reporter | Drosophila S2 Gal4-VP16 UAS-luciferase, luminescence, 20 h | Potency, µM (highest dose often 53.6 µM), hits mostly inhibitors | hit rate 3.5% among 310,000;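 also: Gal4-VP16 expression switched on by copper sulfate through the metallothionein promoter; nearly all actives have a fitted effect of over 50% in size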
Hits are given with their value; - = inactive; ? = inconclusive; . = no result given; [ ] = another dose, or the depositor's remark. Shown are actives, neighbours in structure and some others; about 5.9% of the full set was active somewhere. Calls follow the shape of the dose curve; as a rule, active = well fitted curve in the direction sought with a large enough effect; inconclusive = small, poorly fitted or top-dose-only effect, or another doubt; inactive = no such curve, though single readings can be large; an effect the other way counts as inactive or inconclusive.

SMILES	RORgamma inh	GLP-1R inv ag	GLP1R ag	HEK293 tox	VP16 counter
Cc1cc(Br)cc(/C=N/NC(=O)c2ccc3c(c2)OCO3)c1O	2.51µM	?	-	-	3.55µM
Cc1cccc(NC(=S)NNC(=O)c2ccco2)c1	-	-	-	-	-
O=C(COc1ccc(Cl)cc1Cl)Nc1ccccn1	-	?	-	-	2.82µM
CN(C)c1nc(N)nc(CSc2nnnn2-c2ccc(Cl)cc2)n1	.	-	-	-	.
O=C(CN1C(=O)CC(c2ccco2)Sc2ccccc21)Nc1cccc(C(F)(F)F)c1 (stereo not given)	.	?	-	-	.
CCn1c2ccccc2c2cc(NC(=O)CSc3nnc(-c4cccc(F)c4)o3)ccc21	-	-	-	-	-
COc1ccc(OCC2c3cc(OC)c(OC)cc3CCN2C(=O)c2c(F)cccc2F)cc1 (stereo not given)	.	-	-	-	.
CC1CC(CCC(=O)NC(=S)Nc2ccc(Cl)cn2)C(=O)O1 (stereo not given)	11µM	-	-	-	-
CSCC[C@H](NC(=O)[C@H](CC(C)C)NC(=O)[C@@H]1CCCN1C(=O)[C@H](Cc1ccccc1)NC(=O)[C@H](Cc1ccccc1)NC(=O)[C@@H]1CCC(=O)N1)C(N)=O	-	.	.	.	-
CCNC(=O)NC(=O)COC(=O)CCCSc1nc2ccccc2s1	?	-	-	-	7.9µM
O=C(Cn1c(=O)oc2cc(Cl)ccc21)Nc1cccc(C(F)(F)F)c1	.	-	.	-	.
COc1ccc(/C=C2\SC(=S)N(CCCC(=O)Nc3ccc(O)cc3)C2=O)cc1	1.4µM	?	-	?	1µM
COc1cccc(NC(=S)N/N=C2\CC3CCC2(C)C3(C)C)c1 (stereo not given)	0.562µM	?	-	?	5.01µM
COc1cc(C=O)ccc1OS(=O)(=O)c1ccc(NC(C)=O)cc1	-	-	-	-	25.1µM
Cc1cc(C)cc(NC(=S)N2CCN(c3ccc(F)cc3)CC2)c1	7.1µM	-	-	-	-
Cc1ccc(C)c(C(=O)c2c(N)c(-c3nc(-c4ccc5c(c4)OCO5)cs3)c3ccccn23)c1	.	-	.	-	.
Cc1ccc(Cc2c(C)nc3nc(SCC(=O)NC(C)c4ccccc4)nn3c2C)cc1 (stereo not given)	.	?	.	-	.
COCCCN(C(=S)Nc1c(C)cc(C)cc1C)C(C)c1ccccn1 (stereo not given)	14.1µM	?	-	-	?
CCC1CCCCN1S(=O)(=O)c1ccc(C(=O)Nc2nnc(-c3ccccc3Cl)o2)cc1 (stereo not given)	0.28µM	?	-	-	0.0079µM
Nc1ccc(C(=O)N/N=C\C=C\c2ccc([N+](=O)[O-])cc2)cc1	-	-	-	-	-
COc1ccc2[nH]c3c(C)c4ccncc4c(C)c3c2c1	3.2µM	-	-	?	4.5µM
CC(C)(C)CC(=O)NC(=S)Nc1ccccc1C(F)(F)F	3.16µM	-	-	?	20µM
CCN(CC)C(=O)Cn1c(=O)n(CCCCCC(=O)NCc2ccc(C)cc2)c(=O)c2sccc21	.	-	.	-	.
CCCCn1c(C)cc2c(c1=O)[C@H]1O[C@](CCCC)(Cc3c1ccc1ccccc31)O2	-[10 µM]	.	.	.	-[10 µM]
Cc1cc(NC(=O)c2c(F)cccc2Cl)n(-c2nc3ccccc3[nH]2)n1	4.5µM	?	-	-	7.1µM
SMILES	RORgamma inh	GLP-1R inv ag	GLP1R ag	HEK293 tox	VP16 counter
Fc1ccc(NC(=S)N2CCn3cccc3C2c2cccnc2)cc1 (stereo not given)	-	-[0.307 µM]	-	-[0.307 µM]	-
COc1cc(C(O)c2nc3ccccc3s2)cc(OC)c1OC (stereo not given)	?	-	-	-	10µM
S=c1nc(-c2ccccn2)c(-c2ccccn2)n[nH]1	.	-	-	-	.
Clc1cccc(Nc2ncnc3ccc(Br)cc23)c1	?	?	-	-	-
COc1ccc(Cc2noc(CN(C)CCc3ccccc3)n2)cc1OC	-	-	-	-	?
CC(C)NC(=S)NC(=O)/C=C/c1cccc2ccccc12	1.4µM	-	-	-	4.5µM
O=C(NC(=S)Nc1ccc(Cl)cn1)C12CC3CC(CC(C3)C1)C2	6.3µM	-	-	-	4µM
CN=c1scc(-c2ccccc2F)n1/N=C/c1ccc[nH]1	0.022µM	-	-	-	0.63µM
COc1ccc(C(=O)Nc2ccccc2SCc2cc(=O)n3nc(C)sc3n2)cc1OC	-	-	-	-	-
CC(=C\c1ccccc1)/C=C1/SC(=S)N(CCCC(=O)O)C1=O	?	-	-	-	0.63µM
COc1ccc(/C=N/NC(=O)c2ccoc2C)cc1COc1ccc(Cl)cc1	7.1µM	?	-	-	13µM
O=C(Nc1nncs1)C12CC3CC(CC(C3)C1)C2	-	?	-	-	-
CC(C)Oc1ccc(C(=O)N2CC(=O)Nc3ccc(F)cc3C2c2ccc(F)cc2)cc1 (stereo not given)	.	?	.	-	.
CCc1ccc(N(C(=O)c2ccco2)C(C(=O)NC2CCCC2)c2ccco2)cc1 (stereo not given)	.	10µM	-	-	.
CCOc1c2c(nc3ccc(Cl)cc13)CCC2	11µM	-	-	-	-
Cc1cc(C(=O)NCc2ccccc2Cl)c2c(C)nn(-c3ccccc3)c2n1	.	-	-	-	.
COCCCN(C(=S)Nc1cc(C)cc(C)c1)C(C)c1ccncc1 (stereo not given)	12.6µM	-	-	-	?
COc1cc(C(CC(=O)Nc2cccc(C(C)=O)c2)N2Cc3ccccc3C2=O)cc(OC)c1OC (stereo not given)	.	-	-	-	.
CCOC(=O)Cn1c(-c2ccccc2)cc(SC)c(C#N)c1=O	-	10µM	-	-	-
S=C(NC1CCCCCC1)NC1CCCC1	1.58µM	?	-	?	10µM
CCOc1ccccc1N1CCN(C(=S)NC(=O)C23CC4CC(CC(C4)C2)C3)CC1	3.5µM	?	-	?	3.5µM
N#CCCn1c(=O)c(-c2cccs2)nc2cnc(OCc3ccccc3)nc21	-	.	.	.	-
Cc1cccc(NC(=O)c2c([N+](=O)[O-])c(C(C)(C)C)nn2C)c1	-	5µM	-	-	-
CCOC(=O)[C@H]1[C@H]2COc3ccc(Cl)cc3[C@@H]2N2C(=O)c3cc(F)c(F)cc3NC(=O)[C@@]12C	.	10µM	-	-	.
CC1CCCCN1CCNC(=O)c1ccc2c(=O)n(CCc3ccccc3)c(=O)[nH]c2c1 (stereo not given)	-	?	-	-	-
SMILES	RORgamma inh	GLP-1R inv ag	GLP1R ag	HEK293 tox	VP16 counter
COc1ccccc1N1CN(Cc2ccccc2)CNC1=S	2µM	-	-	-	?
CN1CCN(c2ncnc3ccc(-c4cccc(NS(C)(=O)=O)c4)cc23)CC1	-	.	.	.	-
CC(C)CC(=O)NC(=S)Nc1ccccc1C(F)(F)F	5.62µM	?	-	?	?
CN(C)c1ccc(CNC(=O)c2ccc(Cn3c(SCc4ccccc4)nc4cccnc43)cc2)cc1	.	-	.	-	.
CCN(CC)CCn1c(=N)n(CC(=O)c2ccc(Br)s2)c2ccccc21	-	2.82µM	-	?	-
COC(=O)c1ccc(NC(=S)NC2CC3CCC2C3)cc1 (stereo not given)	11µM	10µM	-	?	?
COC(=O)/C(=N\Nc1ccccc1)Sc1nnc(-c2ccc(OC)cc2)n1C	?	-	-	-	?
O=C(C(=O)N1CCN(c2cccc(Cl)c2)CC1)c1c[nH]c2ccccc12	-	8.91µM	-	-	-
